The other results are listed elsewhere or left out. Records with an inconclusive call do not appear. A number with no mark means an inactive call. Active and inactive are the calls of the source. The call rests on the fitted dose curve; in most records, active means well fitted activation curve with a large enough effect; inconclusive means small, poorly fitted or top-dose-only effect; inactive means flat fitted curve, though single readings scatter.

This assay is described as follows: Parental Cell Counter Screen Assay for Epigenetic Modulators: Hit Validation. As to conditions: mouse c127i parental cells, 30 h; Potency: fluorescent cell count; fluorescent cell count: hits give high values, concentration not given here. From the text:
NIH Molecular Libraries Screening Centers Network [MLSCN] NIH Chemical Genomics Center [NCGC] MLSCN Grant: 1 X01 MH079860-01 Assay Provider: Elisabeth D. Martinez, University of Texas SW Medical Center NCGC Assay Overview: This assay is a counter screen for the Locus Derepression (LDR) assay (PubChem AID 1865). The LDR assay detects the derepression of a GFP reporter that is stably integrated in a region of the genome of murine c127i mammary cells that is presumably silenced. Compounds that cause derepression of the locus to express GFP are identified by enumerating GFP positive cells using a laser-scanning microplate cytometer. […] Compounds active in the parental c127i cells are likely fluorescent.
NCGC Assay Protocol Summary: Three hundred cells in 5 uL per well were dispensed into black, clear-bottom 1536-well plates. Twenty-three nL compound was transferred to the assay plate and cells were incubated 30 hours at 37 C. Medium was removed, cells were washed two times with PBS, and fluorescent cells were enumerated as objects between the sizes of 20 to 120 um width and depth using a laser-scanning microplate imager (Acumen Explorer Ex3, TTP Labtech). For further details, see Johnson, RL, Huang, W, Jadhav, A, Austin, CP, Inglese, J, Martinez, ED (2008). A quantitative high-throughput screen identifies potential epigenetic modulators of gene expression. Anal Biochem 375: 237-48.
(The purpose of a counterscreen is to sort out artefacts and off-target activity.)

As for `Cc1cccn2c(=O)c(/C=C3\SC(=S)N(CC(C)C)C3=O)c(NCCCOC(C)C)nc12`, the Potency was 2.51 µM (active). Take `Cc1ccc(/C=N/NC(=S)Nc2cccc(S(=O)(=O)N(C)C)c2)o1`: the fluorescent cell count is 2%.
